This passage reports Potency results from PubChem BioAssay AID588342 (National Center for Advancing Translational Sciences (NCATS), 2011).

Among all 360,000 compounds or so, about 25,000 (6.9%) were called active. Inconclusive results (about 9%) are left out. Calls follow the shape of the dose curve; as a rule, active = well fitted inhibition curve with a large enough effect; inconclusive = small, poorly fitted or top-dose-only effect; inactive = flat fitted curve, though single readings scatter. The entries come from a sample that favours actives as a whole. Entries that show only a call come without a potency.
Potency is read from the fitted curve at half-maximal effect.

For the test, the target named is Luciferin 4-monooxygenase (Photinus pyralis) (UniProt P08659). Briefly: qHTS profiling assay for firefly luciferase inhibitor/activator using purifed enzyme and Km concentrations of substrates (counterscreen for miR-21 project). Also: nearly all actives have a fitted effect of over 55% in size. As to conditions: purified FLuc, luminescence inhibition; series mostly up to 57.5 µM. The method, boiled down: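 Biochemical qHTS of compounds, final roughly 60 µM downward over six points, against 10 nM purified firefly luciferase using Km concentrations of substrates (10 uM D-luciferin, 10 uM ATP) in Tris acetate pH 7.5 buffer; luminescence output.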
Sequence of Luciferin 4-monooxygenase (Photinus pyralis) (P08659 whole entry, looked up): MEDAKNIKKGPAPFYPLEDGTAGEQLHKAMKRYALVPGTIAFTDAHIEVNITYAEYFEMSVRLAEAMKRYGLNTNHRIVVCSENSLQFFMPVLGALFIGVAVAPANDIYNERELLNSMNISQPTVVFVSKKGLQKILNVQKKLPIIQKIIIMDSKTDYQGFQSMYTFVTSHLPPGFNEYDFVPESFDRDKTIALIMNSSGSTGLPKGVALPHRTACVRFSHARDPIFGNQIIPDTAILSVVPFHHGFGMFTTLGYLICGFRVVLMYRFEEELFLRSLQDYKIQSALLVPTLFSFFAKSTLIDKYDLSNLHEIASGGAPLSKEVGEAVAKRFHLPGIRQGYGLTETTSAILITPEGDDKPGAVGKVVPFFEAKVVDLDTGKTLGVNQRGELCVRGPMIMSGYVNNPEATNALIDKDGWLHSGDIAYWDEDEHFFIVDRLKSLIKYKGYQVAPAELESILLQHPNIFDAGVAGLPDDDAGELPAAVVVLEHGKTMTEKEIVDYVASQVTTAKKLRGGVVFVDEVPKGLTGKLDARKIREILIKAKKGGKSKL
As for `O=C(Nc1ccncc1)c1ccc(Cl)c([N+](=O)[O-])c1`, the Potency result is “inactive”.

On to `CSc1ccc(Cl)c(C(=O)OCC(=O)N2CCNC2=O)c1`, for which the Potency result is “inactive”.

As for `O=C(Cn1c(=O)sc2ccccc21)Nc1nc2c(s1)CCCC2`, the Potency entry was “inactive”.

Regarding `O=C(CN1C(=O)S/C(=C\c2ccccc2F)C1=O)NCCCn1ccnc1`, the Potency result is “inactive”.

`CC(=O)N1CCN(C(=O)c2cc(-c3ccc(C)o3)nc3ccccc23)CC1`: the Potency was 4.78 µM (active).

Take `CCOc1ccc(C(C(=O)NC2CCCC2)N(C(=O)c2snc(C(N)=O)c2N)C2CCCC2)cc1` (stereo unspecified): the Potency entry was “inactive”.

As to `Cc1ccc(C)c(NC(=O)Cn2ccn(-c3ccc(F)cc3)c(=O)c2=O)c1`, the Potency result is “inactive”.

For the molecule `COc1ccccc1OCCCn1c(-c2ccc(Cl)cc2)nc2ccccc2c1=O`, the Potency entry is “inactive”.

Consider `O=C(Nc1ccc2oc(-c3ccccc3F)nc2c1)c1ccco1`, for which the Potency was 6.01 µM (active).

As to `O=C(COC(=O)c1cc(=O)[nH]c2ccccc12)NCc1cccc(Cl)c1`, the Potency entry is “inactive”.

As to `O=C(CCc1ccccc1)Nc1ncc([N+](=O)[O-])s1`, the Potency was 15.1 µM (active).

For the molecule `Cc1cc(C)n(CCC(=O)N2CCN(S(=O)(=O)c3ccc(C)c(C)c3)CC2)n1`, the Potency result is “inactive”.

Regarding `Cc1cc(C)c(NC(=O)c2oc3ccccc3c2COc2ccccc2)c(C)c1`, the Potency entry is “inactive”.

As to `O=C(NCc1ccccc1)c1cc(-c2cccc(Cl)c2)on1`, the Potency entry is “inactive”.

Turning to `CCCCCN1CC(O)=C(c2nc(-c3ccc(Cl)cc3)cs2)C1=N`, the Potency result is “inactive”.

For `Cc1ccc(CNC(=O)CCc2c(C)nc3c(c(C)nn3-c3ccccc3)c2C)cc1`, the Potency result was “inactive”.

As to `O=C(Cc1cccs1)Nc1nnc(SCc2ccc(F)cc2)s1`, the Potency result was “inactive”.

Consider `CCOC(=O)c1ccccc1NC(=O)c1nn(-c2ccc(OC)c(Cl)c2)c(=O)c2c1c1ccccc1n2C`, for which the Potency entry was “inactive”.

Take `CC(=O)Nc1cccc2c1[n+]([O-])c(C)c(C)[n+]2[O-]`: the Potency result was “inactive”.

Take `COc1cccc(CNCCSc2nnnn2C)c1OCc1ccccc1Cl`: the Potency entry is “inactive”.

On to `CCc1ccccc1NS(=O)(=O)c1ccc2nc(-c3ccccc3)[nH]c2c1`, for which the Potency entry was “inactive”.

For `O=C(NCc1ccccn1)c1cc2ccccc2oc1=O`, the Potency was 13.5 µM (active).

In the case of `N=c1c2c(-c3ccccc3)c(-c3ccccc3)n(Cc3ccccc3)c2ncn1CCCO`, the Potency entry is “inactive”.

With `COc1ccc(CNc2nc(-c3ccc(Cl)cc3)nn2S(=O)(=O)c2ccc(C)cc2)cc1`, the Potency entry is “inactive”.

Regarding `CCOC(=O)C1CN(S(=O)(=O)c2ccc(F)cc2)C1`, the Potency entry was “inactive”.

For the molecule `CSc1ccc(CCNC(=O)c2ccc3c(c2)nc2n3CCOC2)cc1`, the Potency result was “inactive”.

As to `Cc1cc(C)c2sc(NC(=O)c3ccc(S(=O)(=O)N4CCCC4)cc3)nc2c1`, the Potency result is “inactive”.

For the molecule `COc1ccc(NC(=O)N2CCC(Cc3ccccc3)CC2)cc1`, the Potency was 15.1 µM (active).

Turning to `Cc1ccc(-n2[nH]c(C)c(/C=N/NC(=O)c3cccc([N+](=O)[O-])c3)c2=O)cc1C`, the Potency was 0.426 µM (active).

`COc1ccc(/C=C2\SC(=O)N(CCC(=O)NC3CCS(=O)(=O)C3)C2=O)cc1` (stereo unspecified): the Potency was 10.7 µM (active).

As for `Cc1cccc(NC(=O)c2ccc([N+](=O)[O-])o2)c1`, the Potency entry was “inactive”.

As for `COc1cc(OC)c(C(=O)Nc2ccccc2-c2ccccc2)cc1OC`, the Potency result is “inactive”.

As to `O=C(NCCc1ccc(F)cc1)c1ccc(S(=O)(=O)N2CCCCC2)cc1`, the Potency result was “inactive”.

`Cc1cc(NC(=O)CC(C)C)cc(-c2nc3ncccc3o2)c1O`: the Potency entry was “inactive”.

In the case of `CCOc1cc(-c2nnc(SCC(=O)NC3CCCCC3)nc2-c2ccc(OC)c(OCC)c2)ccc1OC`, the Potency entry is “inactive”.

For `COc1ccc(COC(=O)c2n[nH]c3ccccc23)cc1F`, the Potency is 19 µM (active).

As to `CC(C)C(=O)OCC(=O)Nc1ccc2c(c1)CCC2`, the Potency is 19 µM (active).

Take `CC(OC(=O)CN1C(=O)c2ccccc2C1=O)C(=O)c1ccccc1` (stereo unspecified): the Potency entry is “inactive”.

`Cc1cc(C)cc(NC(=O)C(OC(=O)c2ccc(O)cc2)c2ccccc2)c1` (stereo unspecified): the Potency entry was “inactive”.

In the case of `CN1CCN(S(=O)(=O)c2ccc(NC(=O)C3CCCO3)cc2)CC1` (stereo unspecified), the Potency entry is “inactive”.

For the molecule `Cc1cccc(-c2nc(Nc3ccc(O)cc3)c3ccccc3n2)c1`, the Potency is 19 µM (active).

As to `O=C1c2ccccc2C(=O)N1Cc1cc(-c2ccccc2Cl)no1`, the Potency entry is “inactive”.

Regarding `CCOC(=O)c1c(NC(=O)c2cc(-c3ccc(Cl)cc3)on2)sc2c1CCCC2`, the Potency entry was “inactive”.

Take `COc1ccccc1OCCOc1ccc(/C=C2\C(=N)N3N=C(C)SC3=NC2=O)cc1`: the Potency entry was “inactive”.

For `O=C(NCCc1ccco1)c1nn(Cc2ccccc2)c(=O)c2ccccc12`, the Potency result is “inactive”.

For `CCCCCCNC(=O)CSc1nccn1Cc1ccccc1`, the Potency entry was “inactive”.

As to `Cc1cc(C(=O)Cn2cnc3cc([N+](=O)[O-])ccc3c2=O)c(C)n1CC1CCCO1` (stereo unspecified), the Potency entry was “inactive”.

Regarding `Cc1cccc(N(C(=O)Cc2cccs2)C(C(=O)NCc2ccco2)c2ccncc2)c1` (stereo unspecified), the Potency result is “inactive”.

As to `O=C(CCNS(=O)(=O)c1ccccc1C(F)(F)F)Nc1ccncc1`, the Potency entry was “inactive”.

On to `COc1ccc(NS(=O)(=O)c2ccc(C)c(C(=O)NNC(=O)c3csc(N4CCOCC4)n3)c2)cc1`, for which the Potency entry is “inactive”.

For `Cc1ccc(C(=O)Nc2nc(N)n(-c3ccccc3)n2)cc1`, the Potency was 23.9 µM (active).

Regarding `O=C(N/N=C/c1ccc(O)c(O)c1)C1c2ccccc2Oc2ccccc21`, the Potency entry is “inactive”.

Turning to `Cc1ccc(SCC(=O)Nc2ccc3c(c2)OCCO3)cc1`, the Potency was 6.75 µM (active).

Consider `CCCN(CCC)S(=O)(=O)c1ccc(C(=O)Nc2sc3c(c2C(=O)OC)CCN(CC)C3)cc1`, for which the Potency entry is “inactive”.

For `CN(CCOc1ccccc1)C(=O)c1cc(COc2c(F)cccc2F)on1`, the Potency result is “inactive”.

Regarding `Fc1ccc(-c2csc(-c3ccc(C4SCCS4)cc3)n2)cc1F`, the Potency is 10.7 µM (active).

`S=c1[nH]nc(-c2cccs2)n1/N=C/c1cn(-c2ccccc2)nc1-c1ccc(Cl)cc1`: the Potency entry is “inactive”.

`CCc1ccccc1N(C)C(=O)C1CCCN(c2ncnc3onc(-c4ccc(F)cc4)c23)C1` (stereo unspecified): the Potency entry was “inactive”.

Regarding `O=C(COC(=O)Cc1c[nH]c2ccccc12)NCCc1ccccc1`, the Potency result was “inactive”.

Turning to `COC(=O)c1cccc(NS(C)(=O)=O)c1`, the Potency entry was “inactive”.

For the molecule `CCOC(=O)c1cc(-c2ccccc2C)n(Cc2cc(C)no2)n1`, the Potency result was “inactive”.

With `Cc1cc(=O)[nH]c(N/N=C/c2c(C)nn(-c3ccccc3Cl)c2Cl)n1`, the Potency is 21.3 µM (active).

With `CC(C)Oc1ccc(CNC(=O)C2CCN(c3nc4ccccc4n(C)c3=O)CC2)cc1`, the Potency result was “inactive”.

For the molecule `COc1cccc(NC(=O)CSc2nccn(-c3ccc4c(c3)OCCO4)c2=O)c1`, the Potency entry is “inactive”.

`CN(C)c1ccc(/C=N/NC(=O)c2ccc(Cn3cc(Br)cn3)o2)cc1`: the Potency is 9.53 µM (active).

As to `Cc1ccc(-c2nnc(Nc3ccc(OCC(N)=O)cc3)c3ccccc23)cc1S(=O)(=O)NCC1CCCO1` (stereo unspecified), the Potency entry was “inactive”.

Turning to `COC(=O)c1ccc(COC(=O)CNC(=O)c2cccc(OC)c2)o1`, the Potency result is “inactive”.

With `CCc1ccccc1N1C(=O)CN(S(=O)(=O)CC)CC1(C)C(=O)NC1CCCCC1` (stereo unspecified), the Potency entry is “inactive”.

As to `Cc1ccc(NC(=O)C2CCCN2S(=O)(=O)c2cccc3cccnc23)c(C)c1` (stereo unspecified), the Potency result is “inactive”.

Consider `CCOC(=O)c1nc(Nc2ccc(C(=O)OC)cc2)c2ccccc2n1`, for which the Potency result is “inactive”.

Consider `CCOC(=O)c1c(/N=C/C2C(=O)CC(C)(C)CC2=O)sc(C)c1C`, for which the Potency entry was “inactive”.

`Cc1ccc2nc(-c3ccc(SCC(=O)Nc4cc(C)on4)nc3)[nH]c2c1`: the Potency is 0.757 µM (active).

`CCOc1ccc(C(=O)Nc2cc(OC)ccc2OC)cc1`: the Potency is 19 µM (active).

Regarding `COc1ccc(Cl)cc1C(=O)NNC(=S)NC1CCCC1`, the Potency result was “inactive”.

Turning to `Cc1ccc(S(=O)(=O)N(NC2=NS(=O)(=O)c3ccccc32)C(=O)c2ccccc2)cc1`, the Potency result was “inactive”.

Turning to `CC(=O)c1ccc(N2CCN(C(=O)c3ccc(Cl)c(S(=O)(=O)NC4CC4)c3)CC2)c(F)c1`, the Potency result is “inactive”.

For the molecule `Cc1cc(C)c(C#N)c(N2CCC(C(N)=O)CC2)n1`, the Potency result was “inactive”.

On to `CCOc1ccc(N=C2NC(=O)S/C2=C\c2ccc(O)cc2)cc1`, for which the Potency entry was “inactive”.

Take `CC1=C(C(=O)Nc2ccccc2Cl)C(c2cccs2)n2ncnc2N1` (stereo unspecified): the Potency result was “inactive”.

Turning to `Oc1ccc2ccccc2c1N=Nc1nccs1`, the Potency was 19 µM (active).

Take `CCc1ccc(NC(=O)CN2C(=O)CCSc3ccc(S(=O)(=O)N4CCCC4)cc32)cc1`: the Potency entry is “inactive”.

Take `COc1cc([N+](=O)[O-])ccc1NC(=O)COC(=O)CCOc1ccc(C)cc1`: the Potency entry is “inactive”.

`CN1c2ccc(Cl)cc2-c2nc(SCC(=O)Nc3cc(F)ccc3F)ncc2S1(=O)=O`: the Potency entry is “inactive”.

For `C/C(=N/NC(=O)c1ccn(C)n1)c1ccncc1`, the Potency entry is “inactive”.

Take `COc1ccc(C(=O)NC2CC(C)(C)Cc3c2cnn3-c2ccccc2)c(OC)c1` (stereo unspecified): the Potency result is “inactive”.

As for `Cc1ccc2[nH]c(=O)c(CN(CC3COCCO3)C(=O)Nc3ccccc3C)cc2c1` (stereo unspecified), the Potency entry was “inactive”.

For `C=CCSc1nsc(NC(=O)Nc2cccc(C(C)=O)c2)n1`, the Potency was 15.1 µM (active).

`COc1ccc(NC(=O)CCCN2C(=O)C(c3ccccc3)Oc3cccnc32)cc1` (stereo unspecified): the Potency result is “inactive”.

`Cc1cc(C)nc(N2CCC(C(=O)Nc3ccc4c(c3)OCCO4)CC2)n1`: the Potency result is “inactive”.

Consider `CC(C)Cc1cc(C(=O)NCCc2ccccc2)no1`, for which the Potency is 10.7 µM (active).

`Cc1cc(=O)oc2c(C)c(OC(C)C(=O)NC3CCN(Cc4ccccc4)CC3)ccc12` (stereo unspecified): the Potency entry was “inactive”.

Take `CC(C(=O)O)n1cnc2sc3c(c2c1=O)CCCC3` (stereo unspecified): the Potency entry was “inactive”.

`Cc1cccc(-n2c(C)cc(/C=N/NC(N)=S)c2C)c1`: the Potency entry is “inactive”.

Take `CCN(CC)c1ccc(NC(=O)CN2CCN(CC(=O)Nc3ccc(Cl)cc3)CC2)cc1`: the Potency result is “inactive”.

Turning to `CCOc1ccc(NC(=O)CCc2c(C)nn(-c3ccc(N4CCCC4)nn3)c2C)cc1`, the Potency result was “inactive”.

In the case of `CC1CC(C)CN(CCCNC(=O)c2csc3c2CCCCC3)C1` (stereo unspecified), the Potency result is “inactive”.

Consider `O=C(CN1CCc2cc3c(cc2C1)OCCCO3)Nc1ccccc1`, for which the Potency result is “inactive”.

Turning to `COc1ccccc1/C=C/c1nc(C#N)c(NC(C)c2ccccc2)o1` (stereo unspecified), the Potency result was “inactive”.

Turning to `COc1ccc(-n2nc(C(=O)NCC(=O)Nc3cccc(C)n3)c3ccccc3c2=O)cc1`, the Potency entry is “inactive”.

Take `NS(=O)(=O)c1ccc(NC(=S)N2CCCC2)cc1`: the Potency result is “inactive”.

Take `O=C(CC(c1cccs1)N1Cc2ccccc2C1=O)Nc1ccc(F)cc1F` (stereo unspecified): the Potency entry is “inactive”.
